High-throughput results deposited in PubChem BioAssay by Broad Institute.
Wnt bcat act: Wnt/beta-catenin pathway activation. Wnt/beta-catenin reporter cell assay, activator, plate reader. activation, % at 9.35 µM. 1.2% of 300,000 active; in the data active = activation above about 30%, passing the limit was not always enough; inconclusive = no clear call, values can overlap the other calls;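 note: 0% = neutral control wells and 100% = positive control wells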
esBAF inh: inhibitors of esBAF chromatin remodeling in mouse ES cells. Bmi1-luciferase knock-in reporter, 24 h; 100% = twice the neutral-well signal. 2% of 350,000 active. reporter increase, % at 12.5 µM; in the data active = activation above about 40%; inconclusive = no clear call, values can overlap the other calls;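 note: 0% = median of the plate's neutral control wells and 100% = double that signal; a rise in the Bmi1 reporter signal indicates esBAF inhibition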
EWS-Fli block: EWS/Fli transcriptional activity inhibition; inhibition, % at 12.6 µM; A673 NR0B1-luciferase reporter, viability-normalised; 0.67% of 350,000 active;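 active = mean inhibition of at least 50% after viability correction, with every replicate also passing that limit; inconclusive = mean reaches 50% but only one of two replicates passes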;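 note: firefly luciferase signal divided by Alamar Blue viability fluorescence both relative to DMSO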
MITF act: MITF TRPM1 promoter activation in melanoma cells; AID 588334; SK-MEL-5 TRPM1-promoter luciferase, 24 h; % of positive control, neutral wells = 0; activation, % at 12.5 µM; 0.75% of 300,000 active;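 active = mean activation of at least 80% with every replicate also reaching 80%; inconclusive = mean reaches 80% but some replicate falls short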;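 note: 0% = neutral control wells and 100% = parthenolide positive control wells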
PAX8 inh HTS: inhibitors of PAX8 transcriptional activity in RMG-I cells. RMG-I TPO-luciferase reporter, SteadyGlo, 24 h. AID 652154. 1.2% of 360,000 active. inhibition, % at 12.6 µM;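 active = mean replicate inhibition at least 60% with every replicate also reaching 60%; inconclusive = only one of the two criteria is met; inactive = mean below 60% and not all replicates reaching 60%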;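 note: luciferase light reporting Pax8 driven TPO promoter activity; plate controls were median of neutral control wells for no effect and mitoxantrone controls for full effect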
TRPM1 prom inh: reduces MITF-dependent TRPM1 promoter luciferase signal; SK-MEL-5 TRPM1 promoter luciferase, 24 h; inhibition, % at 12.5 µM; 0.83% of 330,000 active; AID 488899;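 active = mean inhibition across replicates of 60% or more, whatever share of single replicates reaches that level; inconclusive = some that reach 60%, reason not given; inactive = mean inhibition across replicates below 60%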
Starred values were filed as active, the others as inactive; ? = inconclusive; · = no result given. A selection: hits, their analogues and other compounds. The true share with any hit is near 4%.

SMILES | Wnt bcat act | esBAF inh | EWS-Fli block | MITF act | PAX8 inh HTS | TRPM1 prom inh
COC(=O)CCC(=O)COc1ccc(OC)cc1C#N | · | -9 | · | 114* | · | -99
O=C(C[n+]1cc(-c2ccccc2)n2c1CCCCC2)c1ccc(Br)cc1 | 0 | · | 11 | -18 | 9 | 19
COc1ccc(/C(N)=C/C(=O)C(C)(C)C)cc1 | · | 58* | · | 55 | · | -56
CC(C)Cc1ccc(C(C)C(N)=NCCc2ccccc2)cc1 (stereo not drawn) | -2 | -84 | 34 | -69 | 13 | 71*
CC(C)(C)S(=O)N1Cc2cc(C(=O)NCCCN3CCOCC3)nc(-c3cccc(C#CCC4CCCC4)c3)c2[C@@H]1CCO (stereo partly drawn) | · | 0 | 21 | · | 82* | ·
COc1ccc([C@H]2CC(=O)C=C(c3c(OC)cccc3OC)C2)cc1 | -10 | 0 | 63* | -18 | 11 | 22
Cc1ccc(-c2ccccc2[C@H]2[C@@H](C#N)N(C(=O)Cc3cccnc3)[C@H]2CO)cc1 | · | · | 2 | · | 20 | ·
Cc1ccc(S(=O)(=O)N[C@H]2CC[C@@H](CC(=O)NCc3ccc(Cl)c(Cl)c3)O[C@@H]2CO)cc1 | · | 8 | -1 | · | 17 | ·
O=C(C[C@H]1CC[C@@H]2[C@H](COC[C@H](O)CN2C(=O)c2ccccn2)O1)NC1CCC1 | · | -4 | · | · | · | ·
C/C(=N\N=C(/N)c1nonc1N)c1ccc2c(c1)OCO2 | 12 | 61* | -87 | · | -223 | -27
CSc1ccc(/C=C/C(=O)c2c(O)cc(C)oc2=O)cc1 | 19 | 54* | -54 | 28 | -148 | -20
CC(C)c1cn(CC[C@H]2CC[C@@H](NS(=O)(=O)c3ccc(F)cc3)[C@H](CO)O2)nn1 | · | -4 | 7 | · | 8 | ·
O=C(c1ccccc1)c1nnc(-c2ccccc2F)o1 | 61* | 30 | · | · | -51 | -48
N=c1n(CC(=O)c2ccc([N+](=O)[O-])cc2)c2ccccc2n1Cc1ccc(Cl)cc1 | · | · | · | -91 | · | 92*
CCn1c(C(=O)NC2CCC(C)CC2)cc2sccc21 (stereo not drawn) | 16 | 52* | · | 92* | -122 | -93
Cc1cc(C)nc(NC(=O)Nc2ccc3c(c2)OCO3)c1 | -6 | · | -29 | 47 | -105 | -41
CC(=O)NC1=C(N(C)C2CCS(=O)(=O)C2)C(=O)c2ccccc2C1=O (stereo not drawn) | -12 | 1 | 4 | -64 | 4 | 64*
COc1ccc(C(=O)NC(=S)NNC(=O)COc2ccccc2)cc1 | -3 | · | 16 | -33 | 109* | 33
CCCNC(=O)Nc1ccc2c(c1)C(=O)N(C)C[C@H](OC)[C@H](C)CN(CCC(F)(F)F)[C@H](C)CO2 | · | -1 | 12 | · | · | ·
CN(C)C(=O)C[C@@H]1C[C@H]2c3cc(NS(=O)(=O)c4ccccc4)ccc3O[C@H]2[C@@H](CO)O1 | · | -7 | -8 | · | · | ·
N/C(=N\OC(=O)c1ccc(Cl)cc1)c1ccc(Cl)cc1 | -1 | 10 | · | 96* | · | -94
COC(=O)c1c(-c2ccncc2)csc1NC(=O)c1ccoc1C | · | 36 | · | 88* | · | -86
CC(C)OCCCNC1=C(Cl)C(=O)c2ccccc2C1=O | 18 | · | -76 | · | -122 | ·
COc1ccc(-c2cc(C(=O)Nc3cccc(O)c3)no2)cc1 | 18 | -10 | 69* | -8 | -16 | 9
CCN(CC)CCCNC1=C(Cl)C(=O)c2ccccc2C1=O | -22 | -7 | 65* | -110 | 70* | 110*
SMILES | Wnt bcat act | esBAF inh | EWS-Fli block | MITF act | PAX8 inh HTS | TRPM1 prom inh
CC(C)Cc1ccc(-c2cc3nc(NCCOc4ccccc4)ccn3n2)cc1 | 0 | 58* | -52 | · | -113 | ·
N/C(=N\OC(=O)CCc1ccccc1)c1ccc(Br)cc1 | 5 | 37 | -44 | 26 | · | -21
Cc1cnc(NC(=O)c2sc3ccccc3c2Cl)s1 | -9 | · | 72* | -16 | 6 | 18
Cc1ccc(NC(=O)c2nc[nH]c2C(=O)NCCCCNC(=O)c2[nH]cnc2C(=O)Nc2ccc(C)cc2)cc1 | -12 | 9 | 18 | -5 | 80* | 3
CN(C)C(=O)c1ccc(-c2cc3onc(-c4ccccc4)c3c(=O)n2C)cc1 | 41* | 55* | -38 | 69 | -69 | -64
N/C(=N\OC(=O)c1ccc(Cl)cc1Cl)c1ccc(Cl)cc1 | · | -4 | · | -4 | · | 4
O=C(C[C@@H]1C=C[C@@H](NC(=O)C2CCC2)[C@H](CO)O1)NCCCN1CCOCC1 | · | -1 | -7 | · | -12 | ·
O=C1/C(=C/c2cccc([N+](=O)[O-])c2)CCc2ccccc21 | · | -12 | · | 6 | -21 | -6
OC[C@@H]1[C@@H](c2ccc(-c3cccc(F)c3)cc2)[C@@H]2CN(CCC(F)(F)F)CCCCN12 | · | -4 | 15 | · | 6 | ·
Cc1ccsc1/C=N/NC(=O)c1cccs1 | · | · | · | 56 | · | -56
